The values that follow come from PubChem BioAssay (NCATS).

“And” between values parts separate entries of the source, which are not always exact repeats. Equal entries are not always repeated. Results filed as inconclusive are left out. The source made the active and inactive calls. Unless noted, the call rests on the fitted dose curve; in most records, active means well fitted curve in the direction sought with a large enough effect; inconclusive means small, poorly fitted or top-dose-only effect, or another doubt; inactive means no such curve, though single readings can be large; an effect the other way counts as inactive or inconclusive.

For experiment [1], the target named is T1, Hexokinase-4 (Homo sapiens) + Glucokinase regulatory protein (Homo sapiens) (UniProt P35557+Q14397). Nature of the experiment: qHTS assay for inhibitors of recombinant human GCK-GKRP interaction: Diaphorase-coupled assay (AID 743205). The procedure, abridged:
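Compounds pre-incubated 20 min with substrate, then 10 nM GST-GCK with 10 nM FLAG-GKRP added. GCK activity coupled via G6PDH and diaphorase to resorufin (5 mM glucose, 0.4 mM ATP, 0.15 mM NADP+, pH 7.6), read kinetically over 30 minutes at Ex 525/Em 590 nm.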
In general terms: qHTS replaces the single test concentration by a dilution series.

In experiment [2] the target is T1, Hexokinase-4 (Homo sapiens) + Glucokinase regulatory protein (Homo sapiens). Nature of the experiment: qHTS assay for inhibitors of recombinant human GCK-GKRP interaction: ADP-Glo assay (AID 743206).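 Further: plate controls were DMSO plus enzyme for no effect and no enzyme for full effect.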 The procedure, abridged: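 Pin-transferred compounds meet a 15 nM GST-GCK/15 nM FLAG-GKRP/2 uM S6P mix (dispense concentrations). ATP is then added to 0.4 mM final with 5 mM glucose, and the reaction runs 60 min at room temperature. ADP is quantified luminescently.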

Experiment [3] has the same target. As to the kind of experiment: qHTS assay for inhibitors of recombinant human GCK-GKRP interaction: HTRF assay (AID 743207).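 Further: 0% = DMSO with GCK present and -100% = DMSO wells lacking GCK.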 Put shortly: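 HTRF binding of 5 nM GST-GCK and 5 nM FLAG-GKRP with 2 uM S6P in pH 7.1 Hepes buffer (MgCl2, KCl, DTT, Tween 20, BSA). Anti-FLAG XL665 and anti-GST donor added, 60 min at room temperature; 665/615 nm read, normalized to with- and without-GCK controls.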

Experiment [4] in a line: qHTS Assay for Identifying Gametocytocidal Compounds (AID 743244).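 Further: on the % scale 0 is the no-effect control and ±100 the full control effect; actives lower the fluorescent signal which means gametocytes are killed.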 The conditions noted are these: P. falciparum 3D7 stage III-V gametocytes, alamarBlue, 72 h; max response: stronger effect = lower value. Put shortly: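 Stage III-V P. falciparum 3D7 gametocytes, 20,000 per well, were exposed to compounds for 72 h at 37C, 5% CO2. AlamarBlue was then added for 24 h and viability was read as fluorescence at Ex 525/Em 598 nm.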

Experiment [5] can be described thus: qHTS assay for measurement of the activity of small molecule inhibitors on Zika virus induced Caspase-3 activity in human astrocytoma cells (AID 1224859).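 Further: plate controls were ZIKV-infected untreated cells for no effect and uninfected cells for full effect.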 The procedure, abridged: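 SNB-19 astrocytoma cells, 250/well, pretreated 1 h with compounds, then Zika virus at 2 FFU/cell for 6 h at 37 C; Caspase-Glo 3/7 luminescence after 30 min; percent inhibition normalised to uninfected and infected controls.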

Experiment [6] can be described thus: qHTS assay to identify small molecule inhibitors of chordoma cells - UCH-1 (AID 1259355). Further: nearly all actives have a fitted effect of over 55% in size. Further: potency means the concentration at half of the fitted maximal effect. The procedure, abridged: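 800 cells/well, overnight attach; compounds pinned at 15 concs, then auranofin/camptothecin/doxorubicin/rubitecan/topotecan combo added; 48hr 37 C, 5% CO2; CellTiter-Glo, 30min RT, luminescence.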
Experiment [7] is described as follows: qHTS assay to identify small molecule inhibitors of chordoma cells - UCH-2 (AID 1259356). Further: on the % scale 0 is the no-effect control and ±100 the full control effect.
The nature of experiment [8]: qHTS profiling for inhibitors of Plasmodium falciparum (3D7) proliferation (AID 743322).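 Further: infected erythrocytes exposed to compound for 72 h before lysis; 100% = DMSO vehicle wells and 0% = 0.29 µM artemisinin.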 To be noted: P. falciparum 3D7 proliferation; at 28.7 µM (top of the series) unless noted. Put shortly:
(§1)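 Parasite DNA was quantified by SYBR Green I fluorescence (ex 485, em 535 nm) after overnight lysis in saponin/Triton buffer at room temperature. Cultures at 0.3% parasitemia and 2.5% hematocrit were first exposed to compound for 72 h at 37 C; signals were normalised to artemisinin (0.29 uM) and vehicle wells.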

The nature of experiment [9]: qHTS profiling for inhibitors of Plasmodium falciparum (DD2) proliferation (AID 743323; call rule not given here). The conditions noted are these: lower = more inhibition; at 28.7 µM (top of the series) unless noted. Put shortly:
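Parasite proliferation measured via DNA-dye fluorescence, as uninfected erythrocytes lack DNA. Cultures at 0.3% parasitemia and 2.5% hematocrit incubated 72 h with compound; signal scaled between vehicle and 0.29 uM artemisinin wells.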

Experiment [10] in a line: qHTS profiling for inhibitors of Plasmodium falciparum (HB3) proliferation (AID 743324).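 Further: 100% = DMSO vehicle wells and 0% = artemisinin-treated control wells.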 The conditions noted are these: Plasmodium falciparum HB3 blood-stage proliferation; at 28.7 µM (top of the series). The procedure, abridged: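 SYBR Green fluorescence (485 ex/535 em) of lysed cultures, incubated overnight at room temperature in the dark, quantifies parasite DNA. Infected erythrocytes at 0.3% parasitemia and 2.5% hematocrit were exposed 72 h; values normalized to DMSO and 0.29 uM artemisinin controls.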

Experiment [11] can be described thus: qHTS profiling of the MIPE4 collection as inhibitors of Plasmodium falciparum (3D7) proliferation (AID 743344; call rule not given here;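 further: scaled between DMSO vehicle wells and 0.29 µM artemisinin as full inhibition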). The conditions noted are these: P. falciparum 3D7 in erythrocytes, SYBR Green DNA fluorescence, 72 h; at 28.5 µM (top of the series). The procedure, abridged:
as §1

Experiment [12] can be described thus: qHTS profiling of the MIPE4 collection as inhibitors of Plasmodium falciparum (DD2) proliferation (AID 743345; call rule not given here). The conditions noted are these: P. falciparum Dd2 in erythrocytes, SYBR Green DNA, 72 h; at 28.5 µM (top of the series). The procedure, abridged:
as §1

A short description of experiment [13]: qHTS profiling of the MIPE4 collection as inhibitors of Plasmodium falciparum (DD2) proliferation (Rep 2) (AID 743346; call rule not given here). To be noted: P. falciparum Dd2 in erythrocytes, SYBR Green DNA, 72 h; at 28.5 µM (top of the series). Put shortly: as §1
Experiment [14] in a line: qHTS profiling of the MIPE4 collection as inhibitors of Plasmodium falciparum (HB3) proliferation (AID 743347; call rule not given here;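 further: plate controls were DMSO vehicle wells for no effect and artemisinin wells for full effect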). To be noted: P. falciparum HB3 in erythrocytes, SYBR Green DNA, 72 h; at 28.5 µM (top of the series). The procedure, abridged:
as §1

T1 sequence (P35557 whole entry, looked up): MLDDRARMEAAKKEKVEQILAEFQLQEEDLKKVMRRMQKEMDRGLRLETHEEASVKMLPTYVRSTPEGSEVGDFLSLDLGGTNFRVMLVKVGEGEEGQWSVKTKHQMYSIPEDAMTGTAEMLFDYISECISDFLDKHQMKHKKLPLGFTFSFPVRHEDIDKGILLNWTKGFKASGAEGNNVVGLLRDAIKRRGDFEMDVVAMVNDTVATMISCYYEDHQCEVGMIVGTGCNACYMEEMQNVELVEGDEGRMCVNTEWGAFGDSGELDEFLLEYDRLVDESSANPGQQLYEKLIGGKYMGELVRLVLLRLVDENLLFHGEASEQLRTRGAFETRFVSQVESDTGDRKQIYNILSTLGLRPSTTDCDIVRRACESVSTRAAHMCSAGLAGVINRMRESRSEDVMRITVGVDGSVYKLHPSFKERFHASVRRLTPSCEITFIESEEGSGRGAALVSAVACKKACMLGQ
T1 sequence (Q14397 whole entry, looked up): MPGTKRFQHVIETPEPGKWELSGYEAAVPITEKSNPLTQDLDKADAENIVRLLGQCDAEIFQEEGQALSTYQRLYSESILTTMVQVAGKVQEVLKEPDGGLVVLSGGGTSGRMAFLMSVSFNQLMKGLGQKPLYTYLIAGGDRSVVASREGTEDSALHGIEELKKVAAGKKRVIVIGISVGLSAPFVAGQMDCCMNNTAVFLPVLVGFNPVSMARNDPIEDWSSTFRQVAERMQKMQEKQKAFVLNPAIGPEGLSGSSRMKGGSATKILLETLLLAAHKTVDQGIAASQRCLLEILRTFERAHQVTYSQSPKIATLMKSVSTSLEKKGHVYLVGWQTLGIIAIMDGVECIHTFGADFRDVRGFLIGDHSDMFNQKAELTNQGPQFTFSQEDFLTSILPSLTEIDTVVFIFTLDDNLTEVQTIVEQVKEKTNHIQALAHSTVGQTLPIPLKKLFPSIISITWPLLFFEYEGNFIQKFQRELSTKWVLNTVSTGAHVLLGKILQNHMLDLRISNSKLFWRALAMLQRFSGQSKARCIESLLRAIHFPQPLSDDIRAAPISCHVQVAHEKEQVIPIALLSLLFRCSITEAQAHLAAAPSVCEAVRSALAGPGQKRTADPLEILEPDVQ

For `Nc1c2c(nc3ccccc13)CCCC2O` (centres undefined), the outcome in experiment [1], in [2] and in [5] was inactive. For the same molecule, the Potency entry in experiment [3], in experiment [6] and in experiment [7] was “inactive” in each case. In addition, in experiment [4], the max response is -3.49% (inactive) and -6.56% (inactive).
With `CC(=O)Oc1cc(C(C)C)c(OCCN(C)C)cc1C`, the result in experiment [1], in experiment [2] and in experiment [5] was inactive. Also, the max response in experiment [4] was 14.5% (inactive) and 12.4% (inactive). Also, in experiment [7], the Potency result is “inactive”.
Take `CC(C(=O)O)c1ccc(CC2CCCC2=O)cc1` (centres undefined): the outcome in experiment [1], in experiment [2] and in experiment [5] was inactive. Further, the max response in experiment [4] is -0.912% (inactive) and 17.1% (inactive). Besides, the Potency entry in experiment [6] and in experiment [7] was “inactive” in each case.
As to `COc1cc2c(cc1OC)-c1cc(=Nc3c(C)cc(C)cc3C)n(C)c(=O)n1CC2`, the outcome in [1], in experiment [2] and in [5] was inactive. Also, the max response in experiment [4] was 25.2% (inactive). For the same molecule, the Potency in experiment [6] was 25.1 µM (active). The Potency entry in experiment [7] was “inactive”.
In the case of `CCn1nc(C(=O)O)c(=O)c2cc3c(cc21)OCO3`, the max response in experiment [4] is 3.16% (inactive) and -5.51% (inactive). Further, the result in experiment [5] was inactive. Also, the Potency entry in experiment [6] and in [7] was “inactive” in each case.
On to `CN1C[C@H](C(=O)N[C@]2(C)O[C@@]3(O)[C@@H]4CCCN4C(=O)[C@H](Cc4ccccc4)N3C2=O)C[C@@H]2c3cccc4[nH]cc(c34)C[C@H]21`, for which the outcome in [1], in experiment [2] and in experiment [5] was inactive. Also, the Potency entry in experiment [3] and in experiment [7] was “inactive” each time. The remaining parasite growth % (stronger effect = lower value) in experiment [8] was -0.39%. The molecule further returned an activity, percent of control in [9] of 0.0095%. Further, in experiment [10], the remaining proliferation (% of control), lower = more inhibition was -1.27%. Moreover, the parasite growth, % of DMSO control in experiment [11] worked out at 5.44%. Besides, in experiment [12], the parasite growth remaining, % of DMSO control (lower = more inhibition) came to 7.94%. This molecule came in with a parasite growth, % of control (lower = inhibition) in experiment [13] of 11.7%. In addition, the growth, % of control in [14] is 5.6%.
Regarding `CCCN1C[C@H](CSC)C[C@@H]2c3cccc4[nH]cc(c34)C[C@H]21`, the result in experiment [1], in experiment [2] and in experiment [5] was inactive. Further, the Potency result in experiment [3], in [6] and in [7] was “inactive” each time. Moreover, in [4], the max response is 27.1% (inactive).
In the case of `Fc1ccc(C(c2ccc(F)cc2)N2CCN(C/C=C/c3ccccc3)CC2)cc1`, the outcome in experiment [1], in [2] and in experiment [5] was inactive. Besides, the max response in [4] is 16.8% (inactive) and 11% (inactive). The Potency entry in experiment [6] is “inactive”.
With `CN1C(=O)CC[C@H]1c1cccnc1`, the outcome in experiment [1], in [2] and in [5] was inactive. Moreover, in [4], the max response was 3.71% (inactive) and 23.6% (inactive). Also, the Potency entry in experiment [6] and in [7] was “inactive” throughout.
With `CN(C(=O)CCCOc1ccc2[nH]c(=O)ccc2c1)C1CCCCC1`, the result in experiment [1], in experiment [2] and in [5] was inactive. Also, the Potency entry in experiment [3], in [6] and in experiment [7] was “inactive” throughout. Also, in experiment [4], the max response was -2.24% (inactive) and 11% (inactive).
Consider `CNC1(C)C2CCC(C2)C1(C)C` (centres undefined), for which the outcome in experiment [1], in experiment [2] and in experiment [5] was inactive. Moreover, the Potency entry in [3], in [6] and in [7] was “inactive” each time. Also, in experiment [4], the max response was 12.1% (inactive) and 8.7% (inactive).
`CO[C@@]1(NC(=O)CSCC#N)C(=O)N2C(C(=O)O)=C(CSc3nnnn3C)CS[C@@H]21`: the outcome in [1], in experiment [2] and in [5] was inactive. The Potency entry in experiment [3], in experiment [6] and in experiment [7] was “inactive” in each case. Besides, the max response in experiment [4] was 0.458% (inactive) and 21.8% (inactive).
